In PubChem BioAssay (NCI) one finds growth data, which are given here for 13 compounds.

Test systems include NCI-H226 lung; NCI-H322M lung; HOP-62 NSCLC; NCI-H460 lung; HOP-92 NSCLC; NCI-H522 lung; A549/ATCC NSCLC; 786-0 renal; COLO 205 colon; DU-145 prostate.
Experiment in all cases: NCI-60 one-dose screen, 48 h (100 = growth as untreated, 0 = no growth, -100 = all killed)
Common to all, as to details: 10 µM unless noted

SMILES strings stand for the structures. Compounds without any hit were thinned out: in the full panel of roughly 83,000, 20% have a hit.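 Single-concentration screen, 48 h exposure, 96-well plates. Endpoint: percent growth. Below 10 = active.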 A number with no mark means an inactive call. Activity calls are given as the source filed them.

On to `COc1ccc(NC2=CC(=O)C(C)=C(C)C2=O)cc1`, for which the growth was 97.2% in the assay with NCI-H226 lung; 103% in the assay on NCI-H322M lung; 99.7% with HOP-62 NSCLC; 99.6% with NCI-H460 lung; 172% in the assay on HOP-92 NSCLC; 82.5% in the assay with NCI-H522 lung. Further, the growth is 97.3% in the assay with A549/ATCC NSCLC, 90.5% in the assay on 786-0 renal, 107% with COLO 205 colon and 105% in the assay with DU-145 prostate.
For the compound `Nc1cc(-c2c[nH]c3ccc(F)cc23)nc2cc(-c3c[nH]c4ccc(F)cc34)nn12`, the growth with NCI-H226 lung was 97.4%; with NCI-H322M lung, 94.1%; in the assay on HOP-62 NSCLC, 101%; in the assay with NCI-H460 lung, 32.2%; in the assay with HOP-92 NSCLC it was 83.5%; in the assay on NCI-H522 lung, 90.3%. The growth with A549/ATCC NSCLC was 79.5%; in the assay with 786-0 renal, 66.3%; in the assay on COLO 205 colon, 118%; in the assay on DU-145 prostate, 72.7%.
In the case of `O=C(N/N=C/c1ccc[nH]1)c1[nH]c2ccc(Br)cc2c1-c1ccccc1`, the growth in the assay on NCI-H226 lung is 35.9%; with NCI-H322M lung, 32.4%; in the assay with HOP-62 NSCLC it was 22.2%; in the assay with NCI-H460 lung, 2.17% (active); with HOP-92 NSCLC, 15.5%; in the assay with NCI-H522 lung, -20.2% (active). For the same compound, the growth with A549/ATCC NSCLC was 17.6%; with 786-0 renal, 13.7%; with COLO 205 colon, 6.05% (active); in the assay on DU-145 prostate, 20.6%.
`CC(=O)Oc1ccccc1C(=O)Nc1cc(C(C)C)ccc1C`: the growth in the assay on NCI-H226 lung was 9.84% (active); with NCI-H322M lung it was 11.7%; in the assay on HOP-62 NSCLC it was 19.6%; in the assay with NCI-H460 lung, 9.6% (active); in the assay with HOP-92 NSCLC it was -19.5% (active); in the assay on NCI-H522 lung, 4.56% (active). Moreover, the growth in the assay on A549/ATCC NSCLC is 13.1%; in the assay on 786-0 renal, 25.6%; in the assay with COLO 205 colon, 92.7%; in the assay with DU-145 prostate, 23.1%.
Regarding `COc1cc(OC)c(C2SCC(=O)N2Nc2ncnc3ccccc23)cc1OC` (stereo not given), the growth in the assay with NCI-H226 lung was 107%; in the assay with NCI-H322M lung it was 96.4%; in the assay on HOP-62 NSCLC, 100%; with NCI-H460 lung, 111%; in the assay with HOP-92 NSCLC, 147%; in the assay with NCI-H522 lung it was 98.9%. For the same compound, the growth was 104% with A549/ATCC NSCLC, 104% in the assay with 786-0 renal, 113% in the assay on COLO 205 colon and 106% with DU-145 prostate.
Consider `Cc1ccc2c(n1)C(=O)C(Cl)=C(Nc1cccc(C(C)C)c1)C2=O`, for which the growth in the assay on NCI-H226 lung is 35.4%; in the assay with NCI-H322M lung, 85%; with HOP-62 NSCLC it was 89.1%; in the assay on NCI-H460 lung, 78.8%; in the assay on HOP-92 NSCLC, 110%; in the assay with NCI-H522 lung, 23.4%. For the same compound, the growth in the assay with A549/ATCC NSCLC was 29.9%; in the assay on 786-0 renal, 68.4%; in the assay with COLO 205 colon, 112%; with DU-145 prostate, 22.5%.
On to `Cc1ccccc1NC(=O)/C=C/c1ccc(OCCOc2ccc3c(C)cc(=O)oc3c2)cc1`, for which the growth was 92.9% in the assay on NCI-H226 lung; 92.2% with NCI-H322M lung; 110% in the assay on HOP-62 NSCLC; 91.8% with NCI-H460 lung; 93.1% in the assay with HOP-92 NSCLC; 85.1% in the assay on NCI-H522 lung. Moreover, the growth in the assay on A549/ATCC NSCLC is 95.7%; with 786-0 renal, 110%; in the assay with COLO 205 colon it was 103%; in the assay on DU-145 prostate, 100%.
For `CN(C)CCCNc1c2ccc(Cl)cc2nc2c1oc1ccc(Cl)cc12`, the growth is 25.7% in the assay on NCI-H226 lung; 2.57% (active) in the assay on NCI-H322M lung; 47.7% with HOP-62 NSCLC; -31.2% (active) in the assay with NCI-H460 lung; 21.8% in the assay on HOP-92 NSCLC; 16.7% in the assay on NCI-H522 lung. The growth was -38.4% (active) in the assay with A549/ATCC NSCLC, -85.3% (active) in the assay on 786-0 renal, 34.2% in the assay with COLO 205 colon and -48.8% (active) in the assay with DU-145 prostate.
For `CCOC(=O)c1c(NC(=O)c2cccc(C(F)(F)F)c2)sc2cc(O)ccc12`, the growth with NCI-H226 lung was 98.1%; in the assay with NCI-H322M lung, 98%; in the assay with HOP-62 NSCLC, 99.3%; in the assay with NCI-H460 lung, 99.9%; with HOP-92 NSCLC, 102%; in the assay on NCI-H522 lung, 81.3%. The growth in the assay on A549/ATCC NSCLC was 101%; in the assay on 786-0 renal, 109%; in the assay with COLO 205 colon it was 107%; in the assay on DU-145 prostate it was 98.9%.
Regarding `CN(C)CCCOc1c2ccccc2nc2c1oc1ccc(Cl)cc12`, the growth in the assay on NCI-H226 lung was -6.99% (active); with NCI-H322M lung, -9.94% (active); with HOP-62 NSCLC, 14.2%; with NCI-H460 lung, 4.37% (active); in the assay with HOP-92 NSCLC, 3.66% (active); with NCI-H522 lung, -57.1% (active). In addition, the growth was -2.75% (active) with A549/ATCC NSCLC, 7.33% (active) in the assay on 786-0 renal, -24.5% (active) with COLO 205 colon and -1.68% (active) in the assay with DU-145 prostate.
With `Cc1cc2nc3c4cc(Cl)ccc4n(CC(=O)NCCN(C)C)c3nc2cc1C`, the growth in the assay on NCI-H226 lung is 25.7%; in the assay with NCI-H322M lung it was 83.7%; with HOP-62 NSCLC it was 73.7%; in the assay on NCI-H460 lung it was -69.9% (active); in the assay with HOP-92 NSCLC, 57.1%; with NCI-H522 lung it was 91.8%. Moreover, the growth was 89.4% in the assay on A549/ATCC NSCLC, -92.4% (active) with 786-0 renal, 76.8% in the assay with COLO 205 colon and 94.4% with DU-145 prostate.
`Cc1cc(C(NC(=O)CCCCCNc2cccc3c2C(=O)N(C2CCC(=O)NC2=O)C3=O)c2cccnc2)c(O)c2ncccc12` (stereo not given): the growth was 14.2% in the assay with NCI-H226 lung; 3.62% (active) in the assay on NCI-H322M lung; 10.2% in the assay with HOP-62 NSCLC; 13.6% with NCI-H460 lung; -3.51% (active) in the assay on HOP-92 NSCLC; 23.4% in the assay on NCI-H522 lung. The growth in the assay on A549/ATCC NSCLC is 28%; in the assay on 786-0 renal it was 9.13% (active); in the assay with COLO 205 colon it was 2.37% (active); with DU-145 prostate it was 34.8%.
As for `O=c1/c(=C\c2ccc(-c3ccccc3)o2)sc2nc(-c3ccccc3)nn12`, the growth in the assay on NCI-H226 lung was 109%; in the assay on NCI-H322M lung, 105%; with HOP-62 NSCLC, 92.8%; in the assay on NCI-H460 lung it was 106%; in the assay with HOP-92 NSCLC, 90%; in the assay on NCI-H522 lung it was 98.3%. Besides, the growth in the assay with A549/ATCC NSCLC was 103%; in the assay with 786-0 renal, 99.2%; with COLO 205 colon it was 117%; in the assay on DU-145 prostate it was 107%.
